The source made the active and inactive calls. No stated cut-off is given here; in the data, active means remaining activity below about 50%; inactive means the rest.
Biological target: Phospholipase D1 (Homo sapiens) (UniProt Q13393)
Experiment: PLD1 inhibitors in cells, Calu-1 cells, single concentration (AID 602144);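 further: tested at 200 nM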
Settings: cellular PLD1 activity, hits give low values

Sequence of Phospholipase D1 (Homo sapiens) (Q13393 whole entry, looked up): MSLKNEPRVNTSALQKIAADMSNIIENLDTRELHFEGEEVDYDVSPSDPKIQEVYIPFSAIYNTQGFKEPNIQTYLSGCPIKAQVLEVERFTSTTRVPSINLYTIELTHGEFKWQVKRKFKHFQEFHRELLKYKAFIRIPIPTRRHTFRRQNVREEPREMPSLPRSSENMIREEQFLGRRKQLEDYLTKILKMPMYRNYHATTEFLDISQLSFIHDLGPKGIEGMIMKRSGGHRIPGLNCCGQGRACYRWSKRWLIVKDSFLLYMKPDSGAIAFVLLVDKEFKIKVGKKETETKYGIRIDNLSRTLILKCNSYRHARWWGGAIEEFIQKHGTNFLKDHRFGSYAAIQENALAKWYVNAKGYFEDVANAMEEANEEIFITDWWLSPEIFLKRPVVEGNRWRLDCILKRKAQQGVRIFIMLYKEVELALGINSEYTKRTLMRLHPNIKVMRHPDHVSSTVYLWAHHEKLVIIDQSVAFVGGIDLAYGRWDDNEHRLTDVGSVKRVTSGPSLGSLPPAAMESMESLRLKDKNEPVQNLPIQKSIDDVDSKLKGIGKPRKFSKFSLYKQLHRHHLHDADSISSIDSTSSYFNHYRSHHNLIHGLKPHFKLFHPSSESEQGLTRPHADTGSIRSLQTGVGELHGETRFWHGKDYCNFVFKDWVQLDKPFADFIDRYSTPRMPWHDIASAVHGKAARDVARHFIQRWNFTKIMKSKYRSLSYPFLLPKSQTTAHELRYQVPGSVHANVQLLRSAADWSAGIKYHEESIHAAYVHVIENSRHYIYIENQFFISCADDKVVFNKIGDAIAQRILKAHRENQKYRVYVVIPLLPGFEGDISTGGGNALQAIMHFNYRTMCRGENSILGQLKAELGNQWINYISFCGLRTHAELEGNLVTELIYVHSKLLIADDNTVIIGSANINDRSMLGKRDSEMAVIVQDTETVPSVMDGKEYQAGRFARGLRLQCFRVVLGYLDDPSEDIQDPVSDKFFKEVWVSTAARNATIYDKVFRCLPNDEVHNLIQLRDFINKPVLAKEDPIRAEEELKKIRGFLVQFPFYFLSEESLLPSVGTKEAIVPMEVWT
Sequence of Phospholipase D1 (Homo sapiens) (Q13393 whole entry, looked up): as above

Structure (SMILES)	remaining activity
O=C(NCCN1CCC(n2c(=O)[nH]c3ccccc32)CC1)NCc1cccc(F)c1	45.6% (active)
O=C(CCc1ccccc1)NCCN1CCC(n2c(=O)[nH]c3ccccc32)CC1	76.1% (inactive)
O=c1[nH]c2ccccc2n1C1CCN(CCNS(=O)(=O)c2ccccc2[N+](=O)[O-])CC1	132% (inactive)
O=C(NCCN1CCC(n2c(=O)[nH]c3ccccc32)CC1)C1CCc2ccccc2C1 (stereo not given)	77.8% (inactive)
O=C(NCCN1CCC(n2c(=O)[nH]c3ccccc32)CC1)c1cccc2ccc3ccccc3c12	75.2% (inactive)
C[C@H](CN1CCC(n2nnc3ccccc32)CC1)NC(=O)c1ccc2ccccc2c1	27.1% (active)
C[C@@H](CN1CCC(n2c(=O)[nH]c3ccccc32)CC1)NC(=O)c1cc2ccccc2s1	28% (active)
C[C@@H](CN1CCC2(CCc3ccccc32)CC1)NC(=O)c1cnc2ccccc2c1	129% (inactive)
O=C(NCCN1CCC(C(=O)NCC2CC2)CC1)c1ccc2ccccc2c1	106% (inactive)
C[C@@H](CN1CCC(n2c(=O)[nH]c3cc(I)ccc32)CC1)NC(=O)c1ccc(Cl)cc1	15.5% (active)
COc1cc(C(=O)NCCN2CCN(c3ccncc3)CC2)ccc1N	90.7% (inactive)
Cn1c(C2CCN(CC3(N)CCCC3)CC2)nc2ccccc21 (tested in a mixture with another compound)	95% (inactive)
C[C@@H](CN1CC=C(n2c(=O)[nH]c3ccccc32)CC1)NC(=O)[C@H]1C[C@@H]1c1ccccc1	15.7% (active)
O=c1[nH]c2ccccc2n1C1CCN(CCNS(=O)(=O)c2ccc(Cl)cc2)CC1	137% (inactive)
O=c1[nH]c2ccccc2n1C1CCN(CCNC(=S)Nc2cccc3ccccc23)CC1	152% (inactive)
O=c1[nH]c2ccccc2n1C1CCN(CCNS(=O)(=O)c2ccc(OC(F)(F)F)cc2)CC1	117% (inactive)
O=C(NCCN1CCC(n2c(=O)[nH]c3ccccc32)CC1)c1cc2ccc3ccccc3c2c2ccccc12	76.6% (inactive)
Cc1ccc(C(=O)N[C@@H](C)CN2CCC(n3c(=O)[nH]c4cc(Cl)ccc43)CC2)cc1	12.1% (active)
O=C(NCCN1CCC(c2nc3ccccc3[nH]2)CC1)c1ccc2ccccc2c1	101% (inactive)
O=c1[nH]c2ccccc2n1C1CCN(CCNC(=S)Nc2ccc(Cl)c(Cl)c2)CC1	170% (inactive)

Structure (SMILES)	remaining activity
C[C@@H](CN1CCC(n2c(=O)[nH]c3cc(-c4cccnc4)ccc32)CC1)NC(=O)[C@H]1C[C@@H]1c1ccccc1	53.2% (inactive)
C[C@@H](CN1CCC2(CC1)CN(S(C)(=O)=O)c1ccccc12)NC(=O)c1ccc2ccccc2c1	119% (inactive)
CN1CCC2(CCN(CCNC(=O)[C@H]3C[C@@H]3c3ccccc3)CC2)C1=O	107% (inactive)
O=c1[nH]c2ccccc2n1C1CCN(CCNC(=S)Nc2ccccc2F)CC1	109% (inactive)
Cc1ccc(S(=O)(=O)NCCN2CCC(n3c(=O)[nH]c4ccccc43)CC2)cc1	104% (inactive)
O=C(NCCN1CCC(n2c(=O)[nH]c3cc(I)ccc32)CC1)C1CC1c1ccccc1 (stereo not given)	16.1% (active)
O=C(NCCN1CCN(c2ccccn2)CC1)c1ccc(Cl)cc1	153% (inactive)
Cc1cccc(C(=O)NCCN2CCC(n3c(=O)[nH]c4ccccc43)CC2)n1	26.7% (active)
CCNC(=S)NCCN1CCC(n2c(=O)[nH]c3ccccc32)CC1	144% (inactive)
Cc1ccc(C(=O)N[C@@H](C)CN2CCC(n3c(=O)[nH]c4ccc(F)cc43)CC2)cc1	27.4% (active)
C[C@@H](CN1CCC(n2c(=O)[nH]c3ccccc32)CC1)NC(=O)C1C[C@H]1c1ccccc1 (stereo not given in full)	25.5% (active)
O=C(NCCN1CCN(c2ccccn2)CC1)c1ccc(F)cc1	126% (inactive)
O=C(NCCN1CCC(n2c(=O)[nH]c3ccc(F)cc32)CC1)c1ccc(C(F)(F)F)cc1	19.1% (active)
CCCCS(=O)(=O)NCCN1CCC(n2c(=O)[nH]c3ccccc32)CC1	124% (inactive)
O=C(NCCN1CCN(c2ccncc2)CC1)c1ccc2ccccc2c1	139% (inactive)
CC(C)[C@@H](CN1CCC(n2c(=O)[nH]c3ccccc32)CC1)NC(=O)c1cc2cc(F)ccc2[nH]1	69.6% (inactive)
O=C(NCCN1CCC(n2c(=O)[nH]c3ccccc32)CC1)c1ccc2ccc3c4c2c1CC=C4CC=C3	95.6% (inactive)
O=C(NCCN1CCN(c2ccncc2)CC1)c1cc2cc(F)ccc2[nH]1	162% (inactive)
O=C(NCCN1CCC(n2c(=O)[nH]c3ccccc32)CC1)c1cnc2ccccc2n1	83.7% (inactive)
C[C@@H](CN1CCC(n2c(=O)[nH]c3cc(I)ccc32)CC1)NC(=O)c1ccc2ccccc2c1	20.1% (active)

Source: PubChem BioAssay AID602144 (Vanderbilt Specialized Chemistry Center, 2011)
